# From PubChem
# HT1080NT lethal = kills 2HG-producing HT-1080-NT fibrosarcoma cells. Potency, µM (series often up to 46.1 µM), usual class: cytotoxic. 360,000 compounds, 1.6% hits. HT-1080-NT fibrosarcoma viability, CellTiter-Glo ATP luminescence, 48 h. AID 686970;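 further: NT is the 2HG producing partner of a matched IDH1 knockdown line; nearly all actives have a fitted effect of over 55% in size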
#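 Viability of the 2HG-overproducing fibrosarcoma line after 48 hours of compound exposure at 37 degrees C was determined by luminescence with CellTiter-Glo, and concentration-effect curves were then fitted and categorized.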
# ALOX12 inh = ALOX12 (human) lipoxygenase inhibition; AID 1671190; purified 12hLO, xylenol orange hydroperoxide absorbance; Potency, µM (doses to about 108 µM), most hits filed as inhibitors; 580,000 compounds, 1.1% hits; P18054
# Target sequence (P18054 whole entry, looked up): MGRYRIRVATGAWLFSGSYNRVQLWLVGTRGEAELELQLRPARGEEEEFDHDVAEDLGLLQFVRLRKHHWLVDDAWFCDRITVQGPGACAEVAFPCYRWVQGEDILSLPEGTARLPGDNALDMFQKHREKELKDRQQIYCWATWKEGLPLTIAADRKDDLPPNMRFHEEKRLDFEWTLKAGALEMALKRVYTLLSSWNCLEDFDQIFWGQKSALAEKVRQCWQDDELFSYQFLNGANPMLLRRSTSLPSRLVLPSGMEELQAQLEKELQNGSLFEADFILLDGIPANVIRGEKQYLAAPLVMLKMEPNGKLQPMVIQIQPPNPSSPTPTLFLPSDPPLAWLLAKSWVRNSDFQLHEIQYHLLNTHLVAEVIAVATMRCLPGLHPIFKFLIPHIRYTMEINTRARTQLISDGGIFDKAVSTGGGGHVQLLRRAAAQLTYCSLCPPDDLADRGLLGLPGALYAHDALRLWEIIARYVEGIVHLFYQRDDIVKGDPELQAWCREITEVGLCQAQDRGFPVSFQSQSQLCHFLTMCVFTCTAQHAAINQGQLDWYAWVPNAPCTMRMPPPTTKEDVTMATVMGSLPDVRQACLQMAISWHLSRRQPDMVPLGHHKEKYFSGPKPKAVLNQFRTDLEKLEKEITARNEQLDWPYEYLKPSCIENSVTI
#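 Hydroperoxide product was detected by ferrous iron/xylenol orange as the 573 to 405 nm absorbance ratio. Arachidonic acid at 40 uM (final) was turned over for 30 min at room temperature by 150 nM human 12hLO, pH 7.0 Hepes buffer, after 15 min compound preincubation.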
# DT40 TDP1 no CPT = qHTS for Inhibitors of human tyrosyl-DNA phosphodiesterase 1 (TDP1): qHTS in cells in absence of CPT. DT40 Tdp1-/- hTDP1 cells, no CPT, ATP luminescence, 48 h. Potency, µM (series often up to 46.2 µM), usual class: inhibitors. 420,000 compounds, 15% hits; further: nearly all actives have a fitted effect of over 55% in size
#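 Stably hTDP1-transfected Tdp1-null chicken DT40 cells were treated with library compounds minus camptothecin and grown for at least 48 hr at 37 °C, after which cellular ATP was quantified by luminescence.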
# IL1B secr inh = inhibitors of inflammasome signaling (IL-1 beta secretion); THP-1 LPS/ATP IL-1B secretion, AlphaLISA, 16 h; stronger effect = lower value; activity change, % at 57.5 µM; 360,000 compounds, 4.7% hits; AID 743279; in the data active means activity change below about -50%; inconclusive means mostly about -30% to -49%
#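 THP-1 cells pretreated 1 hr with compounds (up to 57.5 uM final), then stimulated with LPS (250 ng/mL final) plus ATP (1.25 mM final); secreted IL-1B measured by AlphaLISA after 16 hr, decreased signal indicating inhibition.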
# TDP1 cell CPT = DT40-hTDP1 cell growth loss with CPT | chicken DT40 Tdp1-/-;hTDP1 cells + 20 nM CPT, ATP luminescence, 48 h | Potency, µM (highest dose often 46.2 µM), usual class: inhibitors | 420,000 compounds, 12% hits | AID 686979; further: nearly all actives have a fitted effect of over 55% in size
#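 Chicken DT40 Tdp1-/- cells stably complemented with human TDP1 were seeded at 400 cells/well in medium containing 20 nM camptothecin, exposed to pin-transferred compounds, and grown at 37 °C for at least 48 hr. Viability was read as ATP luminescence.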
# HT1080 IDH1KD tx = kills HT-1080 cells with IDH1 knockdown | HT-1080 IDH1 knockdown viability, ATP luminescence, 48 h | Potency, µM (titrated, usually from 46.1 µM), hits mostly cytotoxic | 360,000 compounds, 2% hits | AID 686971
#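 HT-1080-IDH1KD cells (IDH1 knocked down), 750/well in RPMI with 5% FBS, treated with compound 48 h at 37 degrees C. Viability by CellTiter-Glo luminescence, normalised to DMSO and no-cell wells; concentration-response curves classed.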
# Numbers stand for hits; . = inactive; ? = inconclusive; / = no result shown; [ ] = remark or other dose. This excerpt belongs to a sample that is enriched for hits. Unless noted, the call rests on the fitted dose curve; in most records, active means well fitted curve in the direction sought with a large enough effect; inconclusive means small, poorly fitted or top-dose-only effect, or another doubt; inactive means no such curve, though single readings can be large; an effect the other way counts as inactive or inconclusive.
SMILES,HT1080NT lethal,ALOX12 inh,DT40 TDP1 no CPT,IL1B secr inh,TDP1 cell CPT,HT1080 IDH1KD tx
Cc1ccc(-n2c(C)cc(/C=C(\C#N)C(=O)Nc3ccc(C)c(C)c3)c2C)cc1,/,?,?,/,.,/
CCc1ccccc1S(=O)(=O)Cc1ccc(C(=O)NCCc2ccc(Cl)cc2)o1,/,.,18.4µM,/,?,/
O=C(Nc1cccnc1)c1ccc(CN2CCc3ccccc3C2)cc1,.,.,16µM,.,?,.
COC(=O)CCCC1=CC2=CC(=O)C(C)(OC(=O)c3cccs3)C(=O)C2=CN1c1ccccc1 (stereo not drawn),.,.,.,.,.,.
CC1(C)Cc2c(c(N3CCOCC3)nc3sc4c(NCC5CCCO5)nnnc4c23)CS1 (stereo not drawn),.,.,?,.,.,.
CCOC(=O)c1cnc2c(OC)cccc2c1N1CCN(c2ccccn2)CC1,.,.,16.4µM,-53.2,?,.
O=C(CSc1oc(-c2cccs2)nc1S(=O)(=O)c1ccc(F)cc1)NCC1CCCO1 (stereo not drawn),.,?,?,.,?,.
CCc1[nH]nc2c1C(C1C=CCCC1)C(C#N)=C(N)O2 (stereo not drawn),.,.,20.6µM,-54.4,23.1µM,.
CN(C)C[C@@H]1CN(Cc2cccnc2)C[C@H]1NC(=O)c1ccc(Cl)s1,/,.,/,/,/,/
O=[N+]([O-])c1ccc(N/N=C/c2cccc(O)c2)cc1,?,?,21µM,-88,?,?
COc1cccc(CCC(=O)N2CCC(Oc3ncccc3C(=O)N3CCCCC3)C2)c1 (stereo not drawn),/,.,/,/,/,/
Cc1cc(C(=O)CSc2nnnn2C2CCCC2)c(C)n1Cc1cccs1,/,.,/,/,/,/
CC(c1cccs1)N(C)Cc1ccc(OC(F)(F)F)cc1 (stereo not drawn),/,.,/,/,/,/
O=C(O)CCC(=O)N[C@H]1CCN2C(=O)c3cc(-c4ccc(F)cc4F)ccc3NC(=O)[C@H]12,/,.,/,/,/,/
CC(=O)Nc1cccc(OCCCNC(=O)c2ccc(F)cc2)c1,.,?,.,.,.,.
CC(=O)Nc1ccc(OC(=O)c2ccc(Cl)cc2)cc1,.,.,.,.,.,.
Cc1cccc(-c2nc(CN3CCCC(C(=O)NC4CCC(C)CC4)C3)c(C)o2)c1 (stereo not drawn),.,?,18µM,.,?,.
O=c1[nH]c2ccccc2nc1CCc1ccccc1,.,.,.,.,.,.
CN1C(=O)C2(CCN(C(=O)C3CCCC3)CC2)c2ccccc21,/,.,/,/,/,/
Fc1ccc(C2=NC(c3cccc(C(F)(F)F)c3)=Nc3ccccc3N2)cc1,/,.,18.4µM,/,?,/
CCCCC(=NCCc1c(C)[nH]c2ccccc12)C1=C(O)CC(c2ccccc2)CC1=O (stereo not drawn),?,.,5.2µM,?,5.8µM,9.2µM
O=C1C=CC(O)C2(CO)OC12 (stereo not drawn),?,.,5.8µM,-89.7,16.4µM,?
Cc1cccc(Nc2nc3c(s2)CCCC3)c1,.,?,18µM,.,23µM,.
CCCCCc1ccc(/C=C/c2ccc(C3CCC(CCC)CC3)cc2)nc1 (stereo not drawn),/,.,/,/,/,/
COc1ccc(CNc2ccc([N+](=O)[O-])cc2C)cc1,.,.,.,.,?,.
SMILES,HT1080NT lethal,ALOX12 inh,DT40 TDP1 no CPT,IL1B secr inh,TDP1 cell CPT,HT1080 IDH1KD tx
COc1ccccc1C(NC(=O)C1CCN(CCOc2ccccc2)CC1)c1ccccn1 (stereo not drawn),?,.,?,.,?,.
O=C(/C=C/c1ccco1)NC(=S)Nc1nc(-c2ccc(Cl)cc2)cs1,.,?,4.6µM,.,5.2µM,.
CC(C)(C)c1ccc(C(=O)Nc2ccc(Cl)cc2)cc1,.,.,.,.,.,.
Cc1ccsc1C(=O)N1CCC(c2nn(C)c3c2COCC3)CC1,/,.,/,/,/,/
O=C1CCc2cc(OC(=O)c3ccc4c(c3)NC(=O)CS4)ccc2N1,/,.,/,/,/,/
COc1ccc(C(C(=O)Nc2ccc3c(c2)OCCO3)n2c(=O)c(-c3ccco3)nc3ccccc32)cc1 (stereo not drawn),?,?,20.6µM,.,11.6µM,13µM
Cc1ccc2c(c1)C(=O)C(=O)N2Cc1ccccc1,.,.,1µM,.,1.2µM,.
Cc1ncccc1C(=O)N1CCCN(C(=O)C2CC2)C(c2ccccc2)CC(=O)NCC1 (stereo not drawn),/,.,/,/,/,/
CCCn1cnc2cc(NCc3ccc(OC)cc3OC)ccc21,/,.,23µM,/,16µM,/
Cc1cc(C)cc(NC(=O)C2CCN(c3nnc(-n4c(C)ccc4C)s3)CC2)c1,/,.,?,/,.,/
O=C(COc1ccccc1)N1CC(F)(F)C[C@H]1c1nc(C2CC2)no1,/,.,/,/,/,/
CC(C)c1ccc(CN(C)C(=O)c2ccc(S(=O)(=O)NCc3ccco3)cc2)cc1,.,.,20.6µM,.,20.6µM,.
Cc1cccnc1NCc1ccc(O)c2ncccc12,?,?,5.8µM,.,4.61µM,?
O=C(C1CCCN(S(=O)(=O)c2cccs2)C1)N1CCN(c2ccccc2F)CC1 (stereo not drawn),/,.,15µM,/,23µM,/
COc1ccc(/C=C2\Oc3cc(OS(=O)(=O)c4ccc(OC)cc4)ccc3C2=O)cc1,/,.,/,/,/,/
Cc1ccc(O)c(CNc2cccc3cccnc23)c1,.,.,?,?,?,?
Cc1c(C)c2cc(Cl)c(O)c(CN3CCN(C)CC3)c2oc1=O,?,.,.,.,.,.
COc1ccccc1CNS(=O)(=O)c1ccc2[nH]c3c(c2c1)CCCCC3,/,.,7.3µM,/,10µM,/
